The list is not random: actives were taken first. Their share in the collection is about 2.4%.
Cruzain Triton – inhibitors of Trypanosoma cruzi cruzain with detergent | AID 1478 | purified cruzain, Z-FR-AMC fluorescence, 0.01% Triton | 200,000 tested, 0.43% active | Potency, µM, hits mostly inhibitors | P25779; note: nearly all actives have a fitted effect of over 40% in size
Target sequence (P25779 123-467 limits assumed): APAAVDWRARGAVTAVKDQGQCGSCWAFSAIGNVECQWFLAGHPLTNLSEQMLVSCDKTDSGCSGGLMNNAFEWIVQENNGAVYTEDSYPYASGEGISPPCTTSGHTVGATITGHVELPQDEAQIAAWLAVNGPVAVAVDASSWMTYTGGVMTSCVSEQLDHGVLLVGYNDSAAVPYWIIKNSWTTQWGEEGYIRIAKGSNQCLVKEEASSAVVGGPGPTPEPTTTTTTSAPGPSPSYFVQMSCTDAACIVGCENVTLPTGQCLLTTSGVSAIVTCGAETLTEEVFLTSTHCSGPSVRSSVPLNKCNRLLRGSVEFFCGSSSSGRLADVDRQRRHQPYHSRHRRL
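Purified cruzain (1.5 nM final) was preincubated with compounds for 15 min at room temperature in 100 mM sodium acetate pH 5.5, 5 mM DTT, 0.01% Triton X-100. Reaction started with 2 uM Z-FR-AMC; AMC fluorescence change over 60 s gave activity.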
Cruzain noTriton – cruzain (T. cruzi) inhibition without detergent; P25779; Potency, µM, actives largely listed as inhibitors; 200,000 tested, 2.3% active; AID 1476; purified cruzain, Z-FR-AMC fluorescence, no detergent; note: nearly all actives have a fitted effect of over 40% in size
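Purified cruzain at 1.5 nM, pre-incubated 15 min with compound at room temperature in 100 mM sodium acetate pH 5.5, 5 mM DTT, 0.00005% Triton X-100. Reaction started with 2 uM Z-FR-AMC; AMC fluorescence increase over 60 s gives rate.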
Numbers stand for hits; i = inactive; ? = inconclusive. Calls come from the whole dose curve; as a rule, active = well fitted curve in the direction sought with a large enough effect; inconclusive = small, poorly fitted or top-dose-only effect, or another doubt; inactive = no such curve, though single readings can be large; an effect the other way counts as inactive or inconclusive.

SMILES	Cruzain Triton	Cruzain noTriton
Cc1ccc(NC(=O)c2ccc(NC(=O)CCS(=O)(=O)c3cccs3)cc2)cc1F	i	i
O=C(CSc1nnc(-c2cccc(Cl)c2)o1)N1CCc2ccccc21	i	i
NC(=S)N/N=C/c1ccccc1OCCSc1ccc(Cl)cc1	1.4µM	1µM
CNC(=O)NC(=O)C(C)OC(=O)c1c2c(nc3ccccc13)/C(=C/c1cccs1)CC2 (configuration not stated)	i	i
O=C(CN1C(=O)C2(SCC(=O)N2c2ccc(F)c(F)c2)c2ccccc21)Nc1cccc(Cl)c1 (configuration not stated)	i	?
COc1ccc(CNC(=O)c2ccc3c(c2)N(Cc2ccccc2C)C(=O)c2ccccc2S3=O)cc1 (configuration not stated)	i	i
COCCn1c(SCC(=O)c2c[nH]c3ccccc23)nc2cc(C(=O)NCC(C)C)ccc2c1=O	i	i
Cc1c(N=C2NC(=O)/C(=C/c3cccc([N+](=O)[O-])c3)S2)c(=O)n(-c2ccccc2)n1C	i	i
COCc1nc2ccccc2n1Cc1ccc(C(C)(C)C)cc1	i	?
COc1ccc2c(c1)C(=O)[C@@H](OC(=O)Nc1ccc(C)c(Br)c1)[C@H](c1ccc(OC)c(Br)c1)O2	i	25µM
Cc1ccc2nc(/C(C#N)=C/c3ccc(-c4ccc(F)cc4F)o3)[nH]c2c1	i	10µM
CC(=O)c1ccc(NC(=O)C2CCCN(S(=O)(=O)c3cn(C)cn3)C2)cc1 (configuration not stated)	i	i
O=C(O)CSc1nnc(-c2cccs2)n1-c1ccc(Cl)cc1	i	i
CSc1cc(-c2ccccc2)n(Cc2ccc(Cl)cc2Cl)c(=O)c1C#N	i	25µM
Cc1nn(-c2ccccc2)c2c1N(CC(=O)N1CCN(c3cccc(Cl)c3)CC1)C(=O)CS2	i	i
COc1ccc(-c2oc3ncn4nc(Cc5ccccc5)nc4c3c2-c2ccc(OC)cc2)cc1	i	10µM
COc1ccc(N2CCC(CNC(=S)Nc3cccc(C)c3)C2)cc1 (configuration not stated)	i	i
Cc1cccc(C)c1OCc1nnc(NC(=O)CSc2ccc(Cl)cc2)s1	i	25µM
Cn1c(N)c(C(=O)COC(=O)c2cc(-c3ccccc3)nc3ccccc23)c(=O)n(Cc2ccccc2)c1=O	i	12.6µM
O=c1oc(-c2ccccc2)nc2c1C1(CCCCC1)Cc1ccccc1-2	i	25.1µM
O=c1c(-c2cc(F)cc(F)c2)nc2cncnc2n1Cc1ccccc1Cl	i	25µM
Cn1c(=O)[nH]c2cc(-c3noc(-c4ccc(Br)cc4)n3)ccc21	i	i
Cc1ccc(S(=O)(=O)Nc2ccc3c(c2)c2c(n3S(=O)(=O)c3ccc(C)cc3)CCCC2=O)cc1	i	7.9µM
COc1ccc(OC)c(NC(=O)CSc2ccnc(=O)[nH]2)c1	i	i
Cn1c(=O)c2c(nc(N3CCOCC3)n2Cc2ccccc2F)n(C)c1=O	i	i
SMILES	Cruzain Triton	Cruzain noTriton
Cc1ccc(C)c(-c2nc3ccc(N)cc3[nH]2)c1	i	?
CCN1CCN(CCCNC(=O)Cn2nc(C)n3c(cc4c(OC)cccc43)c2=O)CC1	i	i
COc1ccccc1CNC(=O)c1ccc(N2CCCC2)c(NC(=O)NCc2ccc(C)cc2)c1	i	i
Cc1cc(C)n(-c2ccc(C(=O)OCn3nnc4ccccc4c3=O)cc2)n1	i	i
COc1ccc(-c2coc3ccc(OC4OC(COC(C)=O)C(OC(C)=O)C(OC(C)=O)C4OC(C)=O)c(OC(C)=O)c3c2=O)cc1 (configuration not stated)	i	?
O=C(c1csnn1)N1CCC2(CC1)CCN(c1cccc(-c3ccccc3)c1)CC2	i	?
Cc1cc(C)cc(Nc2sc(C(=O)c3ccccc3)c(N)c2S(=O)(=O)c2ccccc2)c1	i	10µM
Cc1ccc(NC(=O)CSc2nc(C)cc(C)c2C(=O)Nc2cccc(C)c2)cc1	i	i
Cc1ccc(S(=O)(=O)c2cn(CC(=O)Nc3ccc4c(c3)OCO4)c3ccccc3c2=O)cc1	i	i
CC(/C=N/NC(=O)c1cc(-c2cccnc2)nc2c1c(C)nn2-c1ccccc1)=C\c1ccccc1	i	12.6µM
COc1cc([N+](=O)[O-])ccc1NC(=O)N1CCC2(CC1)Nc1cc(F)ccc1-n1cccc12	i	25µM
O=C(CSc1nc(O)cc(=O)[nH]1)Nc1ccc2c(c1)CCC2	i	16µM
O=C(Nc1ccc(NC(=O)c2cccs2)cc1)c1ccc(Br)o1	i	25µM
O=C(COc1ccccc1)NC1CCCCC1	i	i
Cc1ccccc1OCCn1c(CCNC(=O)C(C)(C)C)nc2ccccc21	i	?
Cc1ccccc1-c1noc(-c2ccc(N3CCCC3)c([N+](=O)[O-])c2)n1	i	i
COc1ccc(CCNC[C@@H](O)c2ccc(O)cc2)cc1OC	i	i

High-throughput results: PubChem BioAssay, National Center for Advancing Translational Sciences (NCATS)
